In PubChem BioAssay AID449739 (Vanderbilt High Throughput Screening Facility, 2010):
The campaign covered roughly 100,000 compounds. About 4,200 (4.2%) were called active. The sample holds actives, similar compounds and a random draw of the others, so the mix is not that of the screen. Unmarked numbers belong to inactive results.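 Rule for the calls: active = single-dose well whose peak fluorescence ratio is a statistical outlier from its plate by either plate-standardised score or position-corrected B-score; inactive = the rest.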

The molecules below were run against Voltage-dependent T-type calcium channel subunit alpha-1H (Homo sapiens) (UniProt O95180) (assay: Cav3.2 calcium influx blockers – cell-based, Fluo-4 calcium fluorescence, FDSS, MLSMR library, primary screen (AID 449739)). Conditions: Cav3.2-expressing cells, at 10 µM, hits give low values.
Voltage-dependent T-type calcium channel subunit alpha-1H (Homo sapiens), sequence (O95180 whole entry, looked up): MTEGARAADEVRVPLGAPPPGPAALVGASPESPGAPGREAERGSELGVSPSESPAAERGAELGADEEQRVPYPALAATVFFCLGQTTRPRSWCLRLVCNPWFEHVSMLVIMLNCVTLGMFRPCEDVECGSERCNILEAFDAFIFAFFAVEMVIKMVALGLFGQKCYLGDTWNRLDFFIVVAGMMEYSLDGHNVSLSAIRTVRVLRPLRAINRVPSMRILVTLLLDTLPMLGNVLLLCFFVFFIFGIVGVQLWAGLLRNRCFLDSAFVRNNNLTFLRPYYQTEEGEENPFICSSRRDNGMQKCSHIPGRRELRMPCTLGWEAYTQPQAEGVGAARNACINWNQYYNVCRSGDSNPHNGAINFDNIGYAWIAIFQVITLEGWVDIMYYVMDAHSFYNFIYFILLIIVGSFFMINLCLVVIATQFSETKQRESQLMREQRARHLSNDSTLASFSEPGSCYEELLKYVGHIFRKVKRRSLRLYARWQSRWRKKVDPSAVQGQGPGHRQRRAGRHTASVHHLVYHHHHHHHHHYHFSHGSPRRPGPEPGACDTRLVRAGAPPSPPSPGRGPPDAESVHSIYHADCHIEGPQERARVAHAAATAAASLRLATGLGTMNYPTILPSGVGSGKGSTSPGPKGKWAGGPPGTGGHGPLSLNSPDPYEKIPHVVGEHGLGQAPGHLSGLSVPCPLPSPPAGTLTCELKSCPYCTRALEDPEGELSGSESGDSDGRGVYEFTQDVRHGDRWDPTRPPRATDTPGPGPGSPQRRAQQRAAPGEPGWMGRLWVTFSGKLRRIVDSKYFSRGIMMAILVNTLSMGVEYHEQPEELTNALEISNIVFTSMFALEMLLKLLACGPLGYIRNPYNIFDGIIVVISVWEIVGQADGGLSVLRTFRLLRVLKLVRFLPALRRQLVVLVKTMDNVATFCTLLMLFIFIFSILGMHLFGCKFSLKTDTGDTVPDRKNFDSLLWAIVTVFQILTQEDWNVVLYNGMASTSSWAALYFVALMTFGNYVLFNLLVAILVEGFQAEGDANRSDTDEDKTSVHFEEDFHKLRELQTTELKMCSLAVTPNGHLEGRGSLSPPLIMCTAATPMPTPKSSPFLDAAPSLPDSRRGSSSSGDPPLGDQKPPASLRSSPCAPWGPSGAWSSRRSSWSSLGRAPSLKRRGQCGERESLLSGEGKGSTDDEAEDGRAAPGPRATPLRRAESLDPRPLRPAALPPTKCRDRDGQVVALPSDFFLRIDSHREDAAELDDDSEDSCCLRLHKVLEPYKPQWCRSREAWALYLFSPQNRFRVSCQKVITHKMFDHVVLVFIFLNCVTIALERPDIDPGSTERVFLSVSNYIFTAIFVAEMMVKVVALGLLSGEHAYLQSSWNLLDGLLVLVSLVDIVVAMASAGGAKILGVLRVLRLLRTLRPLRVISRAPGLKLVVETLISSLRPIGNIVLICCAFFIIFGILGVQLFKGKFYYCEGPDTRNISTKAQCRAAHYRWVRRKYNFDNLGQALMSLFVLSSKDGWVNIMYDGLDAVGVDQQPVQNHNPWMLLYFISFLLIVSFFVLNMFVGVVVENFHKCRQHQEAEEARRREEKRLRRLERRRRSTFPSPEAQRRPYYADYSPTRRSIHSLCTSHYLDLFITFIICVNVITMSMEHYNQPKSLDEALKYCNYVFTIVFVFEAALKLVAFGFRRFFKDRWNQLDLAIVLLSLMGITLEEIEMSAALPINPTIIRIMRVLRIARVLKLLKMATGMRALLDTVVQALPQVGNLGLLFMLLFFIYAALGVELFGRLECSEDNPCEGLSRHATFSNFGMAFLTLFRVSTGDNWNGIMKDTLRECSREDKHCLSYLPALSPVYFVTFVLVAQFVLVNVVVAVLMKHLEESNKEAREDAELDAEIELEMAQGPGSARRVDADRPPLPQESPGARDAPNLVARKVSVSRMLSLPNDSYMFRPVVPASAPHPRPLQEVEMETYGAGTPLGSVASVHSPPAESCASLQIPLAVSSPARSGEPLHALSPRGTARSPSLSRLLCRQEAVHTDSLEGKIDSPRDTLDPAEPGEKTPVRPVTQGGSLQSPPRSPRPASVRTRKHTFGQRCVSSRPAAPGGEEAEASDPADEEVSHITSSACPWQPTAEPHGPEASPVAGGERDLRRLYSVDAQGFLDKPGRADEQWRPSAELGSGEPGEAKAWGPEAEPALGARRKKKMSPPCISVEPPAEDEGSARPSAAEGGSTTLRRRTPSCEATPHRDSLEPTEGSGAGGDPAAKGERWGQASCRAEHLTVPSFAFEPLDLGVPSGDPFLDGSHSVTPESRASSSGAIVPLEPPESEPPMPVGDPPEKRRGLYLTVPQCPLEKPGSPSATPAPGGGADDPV
In the case of `CC1(C)S[C@@H]2[C@H](NC(=O)COc3ccccc3)C(=O)N2C1C(=O)OCc1ccccc1` (stereo partly drawn), the B-score is reported as -1.43.
In the case of `CN1CCN(C(CNS(=O)(=O)c2cccs2)c2cccnc2)CC1` (stereo not drawn), the B-score is reported as -0.131.
`CCC(C)NC(=O)CSC1=Nc2ccccc2C2=NC(CCC(=O)NCc3ccco3)C(=O)N12` (stereo not drawn) showed a B-score of 0.161.
`CCCCC1=CC2=CC(=O)C(C)(OC(=O)CC)C(=O)C2=CN1CCCOC(C)C` (stereo not drawn) was tested, and the B-score was 0.761.
With `CCOc1ccccc1Nc1nnc(SCc2ccc(C(=O)OC)o2)s1` the B-score was -3.2.
Work on `Cc1ccc2c(c1)-c1c(ssc1=S)C(C)(C)N2C(=O)CN1C(=O)c2ccccc2C1=O` yielded a B-score of -1.31.
In the case of `CN1CCN(C(=O)C2=C[C@H](c3ccc4c(c3)OCO4)C[C@H](OCc3ccc(CO)cc3)O2)CC1`, the B-score is reported as 0.346.
`COC(=O)CCCC1=CC2=CC(=O)C(C)(OC(=O)c3cccs3)C(=O)C2=CN1CC(C)C` (stereo not drawn) showed a B-score of 0.582.
With `COc1ccc(NCc2nnc(SCc3ccccc3)n2-c2ccc(OC)cc2)cc1` the B-score was -3.07.
`O=C1CC2(CCCC2)Oc2ccc(Cl)cc21` was tested, and the B-score was -0.0281.
`Cc1cc(-c2cccs2)nc(-n2cccc2)n1` gave a B-score of 0.352.
Work on `COc1ccccc1NC(=O)CSc1nnc(Cc2cccn2C)n1-c1ccc(F)cc1` yielded a B-score of -2.37.
Work on `CCOc1ccc(OCC)c(-c2c(=O)n(OCc3ccc(Cl)cc3)c3ccccc3[n+]2[O-])c1` yielded a B-score of -1.31.
Molecule `O=C(CN1CCN(S(=O)(=O)c2ccc(F)cc2)CC1)Nc1ccccc1F` has a B-score of 0.623.
Molecule `COc1ccc(N2CCN(C(c3cc4ccc(C)cc4[nH]c3=O)c3nnnn3C3CCCC3)CC2)cc1` (stereo not drawn) has a B-score of -2.59.
With `COc1ccccc1C1=CC(=O)CCC1` the B-score was 1.41.
With `O=C(CC(O)(C(F)(F)F)C(F)(F)F)Nc1ccc(Cl)c(Cl)c1` the B-score was -6.32 (active).
In the case of `C[C@H]1CC[C@]2(O[C@@H](CCO)C[C@@H](O)[C@@H]2O)O1`, the B-score is reported as -0.0046.
`Cc1sc(NC(=S)NC(=O)c2cccs2)nc1-c1ccc(CC(C)C)cc1` gave a B-score of -0.0675.
In the case of `COc1ccccc1NC(=O)CSc1nnc(Cn2nnc(-c3ccccc3)n2)n1-c1ccccc1`, the B-score is reported as -7.2 (active).
`O=C(Nc1ccccc1)OCc1cn(-c2ccc(Cl)cc2)nn1` showed a B-score of -0.643.
Work on `COc1ccc2c(c1)CCNC2Cc1ccc(OC)c(O)c1` (stereo not drawn) yielded a B-score of 0.0462.
`CC[C@@H](C)[C@@H](C(=O)N1CCN(C(=O)OC(C)(C)C)CC1)n1cc(CCC(=O)O)nn1` showed a B-score of 1.09.
`N#Cc1nc(-c2ccc(OCc3ccccc3)cc2)oc1NCCCN1CCOCC1` showed a B-score of -0.428.
In the case of `COc1ccc(NC(=O)CC2COc3ccccc3O2)c(OC)c1` (stereo not drawn), the B-score is reported as -0.874.
With `CCOC(=O)C1CCCN(C(=O)CN(c2ccc(OC)cc2)S(=O)(=O)c2c(C)noc2C)C1` (stereo not drawn) the B-score was 0.012.
`COc1cccc2c1OCC(C(=O)NCc1ccc(Cl)cc1Cl)=C2` was tested, and the B-score was -1.48.
`C(=N/N1CCN(c2ccccc2)CC1)/c1cccs1` was tested, and the B-score was 0.219.
`O=C(O)/C=C/C(=O)Nc1ccc(F)cc1F` gave a B-score of 0.769.
`CC1CCCN(Cc2nc3c(c(=O)n(C)c(=O)n3C)n2CC(=O)c2ccccc2)C1` (stereo not drawn) showed a B-score of -0.792.
Work on `C#CCOCCOCCOCCNc1nc(N2CCN(C(=O)[C@H](CCC(=O)O)n3cc(C(N)CO)nn3)CC2)nc(N2CCN(C(=O)[C@H](CCCCN)n3cc(C(N)CC(C)C)nn3)CC2)n1` (stereo partly drawn) yielded a B-score of -1.41.
In the case of `CC(C)c1ccc(C(=O)NCCCc2ccccc2)cc1`, the B-score is reported as -4.2 (active).
For `CCCCNC(=O)C(=O)c1ccccc1NC(C)=O`, the B-score was 0.725.
`Cc1cc2nc(C)n(CCCNC(=O)Nc3ccccc3)c2cc1C` was tested, and the B-score was -1.52.
In the case of `CCn1c(CSc2ncccn2)nnc1SCC(=O)N1c2ccccc2CC1C` (stereo not drawn), the B-score is reported as 0.0736.
For `CCCN(CCC)C(=O)C1c2ccccc2Oc2ccccc21`, the B-score was -4.57 (active).
In the case of `COC(=O)C1=C(C(=O)OC)[C@@H]2N(C)c3ccccc3[C@@]23C[C@@H](C(=O)OC)N(C(=O)c2ccco2)C3=N1`, the B-score is reported as 0.92.
In the case of `CNC(=O)c1csc(-c2ccccc2)n1`, the B-score is reported as 0.414.
Molecule `CS(=O)(=O)N(CC(O)Cn1c2ccccc2c2ccccc21)c1cccc2ccccc12` (stereo not drawn) has a B-score of 1.02.
In the case of `CCCCOC(=O)Cn1c(=O)n(CC(=O)OCCCC)c2cc(C)ccc21`, the B-score is reported as -8.75 (active).
`O=C(O)CSCc1nc2ccccc2s1` gave a B-score of 1.19.
`CCOC(=O)Cc1csc(NC(=O)C(C)(C)C)n1` was tested, and the B-score was 0.211.
For `N/C(=N\OC(=O)CCC1CCCCC1)c1ccccn1`, the B-score was 0.693.
Work on `CCOC(=O)CSc1nc2c(sc(=S)n2CCc2ccccc2)c(=O)n1Cc1ccco1` yielded a B-score of -3.99.
In the case of `Cc1cnc(NC(=O)CSc2c(Cl)cccc2Cl)s1`, the B-score is reported as -0.466.
Molecule `COc1ccc2c(c1)SC(C)CC2=O` (stereo not drawn) has a B-score of -0.0138.
`Cc1cnc(NC(=O)CSc2nnc(-c3ccccc3)n2Cc2ccccc2)s1` was tested, and the B-score was -2.37.
With `O=C(c1ccccc1)c1cccn1CC(=O)N1CCN(c2ccc(F)cc2)CC1` the B-score was -6.62 (active).
`O=C(Cn1c(=O)sc2ccccc21)Nc1ccc2c(c1)OCCO2` was tested, and the B-score was 0.666.
In the case of `O=C(CSc1nnc(-c2cccnc2)n1Cc1ccco1)c1ccc(Cl)cc1`, the B-score is reported as 0.695.
`FC(F)(F)c1cc(C(F)(F)F)c2ccc(N3CCN(c4ccccc4)CC3)nc2n1` showed a B-score of -0.29.
For `COc1ccccc1NC(=O)[C@H](COCc1ccccc1)NC(=O)OC(C)(C)C`, the B-score was -4.41 (active).
For `CC(C)C(=O)Nc1cccc(NC(=S)NC(=O)C(c2ccccc2)c2ccccc2)c1`, the B-score was -5.49 (active).
For `Cc1ccc(C)c(NC(=O)C2Cc3ccccc3CN2C(=O)OCc2ccccc2)c1` (stereo not drawn), the B-score was -6.09 (active).
In the case of `COc1ccc(Nc2nc(Cl)nc(NCc3ccco3)n2)cc1`, the B-score is reported as -0.534.
`COC(=O)CN1C(C)=Nc2ccc(Br)cc2C1c1ccccc1` (stereo not drawn) was tested, and the B-score was -0.737.
Work on `COc1ccccc1-c1n[nH]c2c1[C@H](C)CC[C@H]2C(C)C` yielded a B-score of -2.06.
`O=C(COC(=O)c1ccccc1NC(=O)c1ccco1)Nc1ccc2c(c1)OC(F)(F)O2` was tested, and the B-score was -1.68.
Molecule `CC1(OC(=O)CCc2ccccc2)C(=O)C=C2C=C(c3ccc(C#N)cc3)N(CCc3ccccn3)C=C2C1=O` (stereo not drawn) has a B-score of 0.634.
`CC(C)N(C(=O)COC(=O)c1ccccc1C(=O)N1CCN(c2ccc(F)cc2)CC1)C(C)C` was tested, and the B-score was 0.00273.
`O=C(NCc1ccco1)c1ccc(CS(=O)(=O)Cc2ccc(F)cc2)o1` was tested, and the B-score was 1.27.
Molecule `CCN1CCN(C(=O)/C=C\C(=O)O)CC1` has a B-score of -0.00536.
`O=C(NCc1ccccc1)C1=C[C@H](C2CC2)C[C@H](OCc2ccc(CO)cc2)O1` was tested, and the B-score was -0.049.
With `O=C(Nc1ncc2c(n1)-c1ccccc1OC2)c1ccc(Cl)cc1` the B-score was -4.5 (active).
Work on `C/C(=N/NC(=O)c1ccc(NC(=O)c2ccc(F)cc2)cc1)c1ccccc1` yielded a B-score of 0.425.
For `Cc1cccc(NC(=S)Nc2ccc(Br)cc2)c1`, the B-score was -1.14.
`CCCCN1C(N)=NC[C@@H]1Cc1ccccc1` was tested, and the B-score was -0.563.
With `Oc1c(Cl)cc(Cl)c(Cl)c1Cc1c(O)c(Cl)cc(Cl)c1Cl` the B-score was -5.05 (active).
For `CCn1cc(C(=O)NCC2COc3ccccc3O2)c2cc(OC)c(OC)cc2c1=O` (stereo not drawn), the B-score was -0.122.
With `Cc1nnc(NC(=O)Nc2ccc(Cl)c(Cl)c2)s1` the B-score was -0.569.
`CCCCNC(=S)NNC(=O)c1cc(C)on1` showed a B-score of 0.531.
`CCCCC(=O)N/N=C(\C)CC(=O)Nc1cc(Cl)ccc1OC` was tested, and the B-score was -2.17.
`COC(=O)C(CC(=O)Nc1cc(C)ccc1C)Nc1ccccc1OC` (stereo not drawn) gave a B-score of -0.376.
`O=C(CSc1nnc(-c2cccnc2)n1CCc1ccccc1)NCc1ccccc1` showed a B-score of 0.107.
`CCOC(=O)CSc1ncc(-c2cccc(Cl)c2)cn1` was tested, and the B-score was 0.28.
For `CCCCOc1ccc(N(CC(=O)NCC2CCCO2)C(=O)CCC(=O)Nc2cc(C)ccn2)cc1` (stereo not drawn), the B-score was -9.41 (active).
`O=C(CCCC(=O)N(CC(=O)NC1CCCC1)Cc1ccccc1Cl)Nc1ccccn1` showed a B-score of -1.66.
`O=C(CC1N=C2c3ccccc3N=C(SCc3ccccc3Cl)N2C1=O)NCc1ccco1` (stereo not drawn) was tested, and the B-score was -4.98 (active).
Molecule `Cc1onc(-c2ccccc2Cl)c1C(=O)OCC(=O)c1ccccc1` has a B-score of -0.332.
With `Cc1ccc(C)c(N2CCN(C(=O)CCCCn3c(=O)[nH]c4ccccc4c3=O)CC2)c1` the B-score was -8.03 (active).
`CC(C)(C)NS(=O)(=O)CC12CCC(CC1=O)C2(C)C` (stereo not drawn) showed a B-score of 0.0444.
For `Cc1ccc(C(=O)NCC(=O)O)cc1S(=O)(=O)N1CCCCC1`, the B-score was 1.06.
`O=C(c1ccco1)N1CCN(C(=O)C2c3ccccc3Oc3ccccc32)CC1` gave a B-score of 0.29.
With `Cc1cccc(NC(=O)CN2CCCN(S(=O)(=O)c3ccc(Br)s3)CC2)c1` the B-score was -4.23 (active).
`CC(C)(C)[C@H]1C=C(C(=O)NCc2ccccc2)O[C@@H](OCc2ccc(CO)cc2)C1` gave a B-score of -0.683.
With `COc1cc(OC)cc(C(=O)NC2CCN(C(=O)N3c4ccccc4Sc4ccccc43)CC2)c1` the B-score was -3.52 (active).
With `CCOC(=O)c1cccc(NC(=O)CN(c2ccc(C)cc2)S(=O)(=O)c2c(C)noc2C)c1` the B-score was -6.06 (active).
For `O=C(CSc1nc2ccccc2o1)N1CCN(c2ccccc2)CC1`, the B-score was -0.102.
